Measured values as given in PubChem BioAssay (NCI).
This is part of a sample that, as a whole, favours compounds with a hit. Of some 79,000 tested, about 15% had one in any assay. No stated cut-off is given here; in the data, active means growth inhibition above about 70%; inactive means the rest.

Legend:
[1] = NCI Yeast Anticancer Drug Screen. Data for the rad50 strain (AID 155);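 further: 0% = growth of vehicle-only cultures of the same strain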; settings: S. cerevisiae rad50 strain growth inhibition; at 50.0 µM; active compounds read high
In short: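 Readout: growth inhibition relative to vehicle-treated cultures. Compound exposure was carried out in a genetically defined yeast strain deficient in DNA damage repair.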

[2] = NCI Yeast Anticancer Drug Screen. Data for the mec2-1 strain (AID 157); settings: S. cerevisiae mec2-1 strain, at 50.0 µM, active compounds read high
In short: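 Growth inhibition is read against vehicle-treated controls after compound exposure of the mec2-1 yeast strain, which is defective in DNA damage repair or cell cycle control.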

[3] = NCI Yeast Anticancer Drug Screen. Data for the sgs1 mgt1 strain (AID 161);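 further: 0% = growth of cultures given vehicle only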; settings: S. cerevisiae sgs1 mgt1 strain, at 50.0 µM, active compounds read high
In short: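 Yeast cells carrying a defined DNA-repair defect were exposed to test compounds. Growth inhibition was measured relative to vehicle-treated controls.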

[4] = NCI Yeast Anticancer Drug Screen. Data for the cln2 rad14 strain (AID 165);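 further: 0% = growth equal to vehicle treated cultures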; settings: S. cerevisiae cln2 rad14 strain, at 50.0 µM, active compounds read high
In short: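 Growth inhibition, relative to vehicle-treated controls, is the read-out. The test organism is a yeast strain with defined genetic alterations, cln2 rad14.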

[5] = NCI Yeast Anticancer Drug Screen. Data for the bub3 strain (AID 167); settings: S. cerevisiae bub3 mutant strain, at 50.0 µM, active compounds read high
In short: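 Readout: yeast growth inhibition, expressed relative to vehicle-only wells. The test organism is a mutant strain from a panel with lesions in DNA repair or checkpoint genes.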

[6] = NCI Yeast Anticancer Drug Screen. Data for the mlh1 rad18 strain (AID 175); settings: S. cerevisiae mlh1 rad18 strain growth inhibition; at 50.0 µM; active compounds read high
In short: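 Cells of a genetically altered yeast strain, deficient in DNA damage repair, were treated with compound. Their growth was then compared with that of vehicle-treated cultures to give inhibition.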

Measured: growth inhibition

Cc1cccc[c]1[Sb](=[O])([OH])[OH]
inactive: [1] 6.6% | [2] -10.2% | [3] -15.9% | [4] -7.35% | [5] -17.2% | [6] -2.7%

O=c1cccc2n1CC1CNC[C@H]2C1
inactive: [1] 16.6% | [2] 9.5% | [3] 5.8% | [4] 7.75% | [5] 12.6% | [6] -4.85%

COC(=O)c1ccc(C=C(C#N)C#N)cc1
inactive: [1] -5.75% | [2] -2.6% | [3] -27.9% | [4] 30.6% | [5] 2.45% | [6] -21%
